Most compounds without a hit are left out; they make up all but 3.2% or so of the library.
GALK inhibitor: galactokinase (human) inhibition; P51570; Purified GALK, Kinase-Glo residual ATP luminescence; Potency, µM (titrated, usually from 57.5 µM), without a hit: top-dose activity change, negative = inhibition, most hits filed as inhibitors; 270,000 tested, 0.007% active; AID 1868; also: potency is read from the fitted curve at half-maximal effect
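ATP-depletion format; final 35 uM ATP, 100 uM D-galactose, 5 nM enzyme; pH 8.0 HEPES/Mg2+ buffer; 60 min RT; luminescence read 10 min after detection reagent.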
PLK1 PBD inh: inhibitors of human PLK1 polo-box domain binding; P53350; Plk1 PBD binding of FITC phosphopeptide, fluorescence polarization; Potency, µM, for the others: max response, negative = inhibition, hits mostly inhibitors; 360,000 tested, 2.8% active; also: potency is read from the fitted curve at half-maximal effect; series mostly up to about 57 µM; nearly all actives have a fitted effect of over 65% in size
USP2a block: USP2a (human) protease inhibition. 330,000 tested, 0.01% active. USP2 core, Ub-CHOP2 coupled fluorogenic reporter, 485/531. O75604. AID 463254. Potency, µM (top dose mostly 38.3 µM), without a hit: at the top dose activity change, negative = inhibition, most hits filed as inhibitors;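 also: potency is read from the fitted curve at half-maximal effect; plate controls were DMSO wells for no effect and full inhibition by NEM control for full effect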
Target sequence (O75604 whole entry, looked up): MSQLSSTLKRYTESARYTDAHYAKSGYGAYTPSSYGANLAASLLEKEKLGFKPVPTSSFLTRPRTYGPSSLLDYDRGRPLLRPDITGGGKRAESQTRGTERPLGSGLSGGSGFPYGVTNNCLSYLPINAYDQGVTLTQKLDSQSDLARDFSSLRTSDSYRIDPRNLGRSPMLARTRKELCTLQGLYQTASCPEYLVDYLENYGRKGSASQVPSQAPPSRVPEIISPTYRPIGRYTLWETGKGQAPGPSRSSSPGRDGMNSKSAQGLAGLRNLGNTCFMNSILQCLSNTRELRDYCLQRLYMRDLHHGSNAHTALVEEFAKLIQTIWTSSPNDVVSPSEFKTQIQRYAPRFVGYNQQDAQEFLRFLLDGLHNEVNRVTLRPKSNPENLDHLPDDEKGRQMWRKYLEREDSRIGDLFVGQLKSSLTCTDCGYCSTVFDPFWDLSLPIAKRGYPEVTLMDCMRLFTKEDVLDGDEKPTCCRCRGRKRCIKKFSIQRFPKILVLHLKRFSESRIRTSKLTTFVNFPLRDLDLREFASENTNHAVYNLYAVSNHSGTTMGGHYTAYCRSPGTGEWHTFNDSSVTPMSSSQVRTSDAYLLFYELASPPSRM
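USP2 core (10nM final) preincubated 30min RT with compound in 20mM Tris-HCl pH 8.0, 2mM CaCl2, 2mM beta-mercaptoethanol, 0.05% CHAPS; 25nM Ub-CHOP2 plus 25nM reporter substrate added, fluorescence (Ex485/Em531) read after 60min.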
USP1-UAF1 inh: inhibitors of human USP1/UAF1 deubiquitinase. O94782. 390,000 tested, 0.23% active. Potency, µM (top dose mostly 57.1 µM), for inactives: at the top dose activity change, negative = inhibition, most hits filed as inhibitors. recombinant USP1/UAF1, Ub-Rhodamine cleavage fluorescence; also: potency is read from the fitted curve at half-maximal effect; nearly all actives have a fitted effect of over 60% in size
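High-throughput fluorogenic screen: 1nM USP1/UAF1 complex, Ub-Rho substrate 150nM final, 50mM HEPES pH 7.8 with 0.5mM EDTA, 0.1 mg/ml BSA, 1mM TCEP and 0.01% Tween-20.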
Coupling enz: coupling enzyme interference in Giardia aldolase counter-screen | coupling enzyme system counterscreen, AmpLite Red fluorescence | AID 2472 | 290,000 tested, 0.67% active | activity change, negative = inhibition, % at 58.2 µM, hits read low; in the data active = activity change below about -30%
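Counterscreen lacking aldolase: glyceraldehyde-3-phosphate coupling-enzyme reagent preincubated 10 min at RT with compound (at 57.5 uM final), then substrate/coupling system with AmpLite Red added; fluorescence read at 525/598 nm after 20 min RT.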
VDR inh: blocks the human vitamin D receptor; P11473; VDR-SRC2-3 peptide fluorescence polarization, 2 h; Potency, µM, without a hit: max response, negative = inhibition, most hits filed as inhibitors; 400,000 tested, 0.93% active; AID 504847; also: potency is read from the fitted curve at half-maximal effect
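Reagent solutions, kept cold and dark, are dispensed first; compounds are then pinned in at 23 nl, plates briefly spun, and incubated 2 h at ambient temperature. Inhibition of VDR–SRC2-3 peptide binding is read by fluorescence polarization.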
Starred values were filed as active, the others as inactive; ? = inconclusive; · = no result shown; ! = repeats disagree. Unless noted, calls follow the shape of the dose curve; as a rule, active = well fitted curve in the direction sought with a large enough effect; inconclusive = small, poorly fitted or top-dose-only effect, or another doubt; inactive = no such curve, though single readings can be large; an effect the other way counts as inactive or inconclusive. Unless noted, % is scaled to controls: 0 for no effect and ±100 for the full control effect.

SMILES | GALK inhibitor | PLK1 PBD inh | USP2a block | USP1-UAF1 inh | Coupling enz | VDR inh
Cc1cc(C(=O)NNC(=S)NCc2ccco2)n(C)n1 | 0% | 21µM* | 2% | -5% | -2 | ?
Cc1onc(-c2ccccc2Cl)c1C(=O)OCC(=O)Nc1cccc(S(=O)(=O)N2CCOCC2)c1 | -2% | -4% | 3% | -11% | 0 | 7%
COc1ccc([N+](=O)[O-])cc1NC(=O)CCN1CCOCC1 | 1% | 30µM* | 6% | -17% | 1 | -24%
CCc1nn2c(NCCOC)cc(C)nc2c1-c1ccc(F)cc1 | 1% | -6% | -1% | -7% | 1 | -22%
O=C(O)c1cccc(NC(=O)c2ccccc2NC(=O)c2cccs2)c1 | · | 0% | · | -23% | · | ·
N#C/C(=C\c1cccc([N+](=O)[O-])c1)C(=O)NCc1ccc(Cl)cc1 | 3% | ? | 1% | ? | -2 | 40µM*
COc1cc2nc(C)sc2cc1SC | 1% | 24µM* | 2% | -22% | -1 | ?
O=C(c1nc2ccccc2s1)N1CCSCC1 | 0% | 1% | 1% | -8% | -2 | -7%
CCN(CC)S(=O)(=O)c1ccc(C)c(NC(=S)N2CCN(c3ccccn3)CC2)c1 | 11% | 30µM* | 0% | -12% | 4 | -1%
COc1ccc(-c2csc(NC(=S)NC(=O)c3ccc4ccccc4c3)n2)cc1OC | -2% | -9% | 0% | -16% | · | ?
COc1ccc(S(=O)(=O)Nc2nnc(C(C)(C)C)s2)cc1 | 11% | 7.5µM* | 3% | 0% | 2 | ?
Cn1nc([N+](=O)[O-])nc1Sc1nnc(-c2ccccc2)o1 | -4% | -7% | 2% | -5% | -8 | -9%
CN(Cc1ccco1)c1cc(-c2cccnc2)ncn1 | · | · | · | · | -1 | ?
O=C(CSc1ncnc2scc(-c3ccc(Cl)cc3)c12)NCc1ccc2c(c1)OCO2 | 0% | 4% | 3% | -26% | -33* | 24%
N#C/C(=N\Nc1ccc(S(=O)(=O)N2CCc3ccccc32)cc1)C(N)=S | -2% | 27µM* | -3% | ? | 8 | ?
CCCSc1nc2c(c(=O)[nH]c(=O)n2C)n1CC(O)COc1ccccc1 (stereo unspecified) | 6% | -30% | 3% | -8% | 3 | -20%
O=C(CCCc1nc2ccccc2s1)NC1CCOC1=O (stereo unspecified) | 1% | 10% | 4% | -3% | 0 | 14%
N#CC(=C=[N-])c1nc2ccccc2nc1-[n+]1ccccc1 | -2% | 27µM*! | 0% | -3% | 0 | ?
O=C1CC2(CCCCC2)Oc2ccc(O)cc21 | -2% | -2% | 0% | 0% | -3 | 1%
COc1ccccc1CNC(=O)c1cc2sccc2n1Cc1ccc(F)cc1 | · | · | · | -23% | · | 89µM*
CCCCC/C=C\CC(O)/C=C/c1cccc(CC(O)CCCCO)n1 (stereo unspecified) | · | · | · | · | 1 | 50µM*!
CCOc1cc(CNc2ccc(O)cc2)cc(Cl)c1OCc1ccccc1 | · | · | · | 28µM* | · | -6%
CCC12CN3CC(CC)(CN(C1)C3c1c(O)ccc3ccccc13)C2=O (stereo unspecified) | -1% | -12% | 1% | -9% | -36* | -16%
Cc1ccc(C)c(NC(=O)Cn2nnc(C(=O)NCc3ccco3)c2N)c1 | 8% | -3% | 4% | -15% | 0 | 7%
COCCNC(=O)COC(=O)c1nsc(Cl)c1Cl | 0% | 27µM* | 1% | -8% | 0 | -5%
SMILES | GALK inhibitor | PLK1 PBD inh | USP2a block | USP1-UAF1 inh | Coupling enz | VDR inh
CCN(CC)c1ccc(NC(=O)CCNS(=O)(=O)c2ccc3c(c2)CCC(=O)N3)c(C)c1 | -2% | -10% | 4% | -2% | 0 | 3%
O=C(Nc1ccc(C(=O)O)cc1)/C(=C\c1ccco1)NC(=O)c1ccc(Br)o1 | 8% | 30µM* | 4% | ? | 2 | -4%
O=C1NC(c2cccs2)Nc2ccccc21 (stereo unspecified) | 0% | 2.7µM* | 4% | -11% | 1 | -19%
O=C(Nc1sc2c(c1C(=O)Nc1cccc(Cl)c1)CCCC2)c1cccs1 | · | · | · | -3% | · | 25µM*
CC(=O)NC1=NN(C(C)=O)C(c2ccc(C)cc2)S1 (stereo unspecified) | 1% | -13% | 3% | -22% | 0 | -10%
COCc1nnc(NC(=O)COc2ccc3c(c2)OCO3)s1 | 17% | 17µM* | 1% | -22% | 0 | 8%
Cc1ccccc1/C=N/n1c(-c2ccccn2)n[nH]c1=S | 11% | -17% | -2% | -6% | -6 | 0%
CC1CCCCC1NC(=O)c1cc(S(=O)(=O)N2CCCCC2)ccc1N1CCOCC1 (stereo unspecified) | · | -8% | 3% | -14% | · | 15%
Nc1c(S(=O)(=O)O)cc(Nc2cccc3ccccc23)c2c1C(=O)c1ccccc1C2=O | · | · | · | · | -6 | 35µM*
CC(C)(C)C(=O)C(Cl)C(=O)Nc1ccccc1 (stereo unspecified) | -2% | 11µM* | 5% | -14% | 6 | 20µM*
COC(=O)COc1ccc(-c2nccc(-c3ccc(Br)cc3)n2)cc1 | -1% | 9.5µM* | 1% | -16% | -1 | 28µM*
CN(C)NC(=S)NC(=O)C12CC3CC(CC(C3)C1)C2 | -4% | -11% | 4% | 3% | -2 | ?
Cc1ccccc1NC(=O)C(C#N)Cc1cccnc1 (stereo unspecified) | -1% | 13% | 1% | -18% | -1 | 3%
Cn1ncc(=S)[nH]c1=S | · | -22% | · | -17% | · | 6%
CC(=O)C1=C(O)C(=O)N(CCCn2ccnc2)C1c1ccc(Cl)cc1 (stereo unspecified) | 6% | -5% | 3% | -18% | -1 | -10%
c1ccc2sc(NCC3CCCO3)nc2c1 (stereo unspecified) | 4% | 0% | 5% | -12% | 1 | 1%
O=C(Cc1ccc2c(c1)CCCC2)Nc1ccccc1Br | -2% | 24µM* | 2% | -6% | -3 | -22%
COc1cccc(NC2=C(C#N)C(=O)NC(c3cccc(OC)c3O)S2)c1 (stereo unspecified) | · | -27% | 0% | -8% | -1 | ?
CC(C)(C)c1ccc(CN2N=Nc3ccccc3S2(=O)=O)cc1 | 3% | 13µM* | -8% | -20% | -49* | 50µM*
CC(=O)Nc1ccc(S(=O)(=O)Oc2cccc(/C=C3\SC(N)=NC3=O)c2)cc1 | -6% | 4.2µM* | 3% | -1% | 5 | 35µM*
